Here are results for one sequence from paper PMC7862700, “An all-to-all approach to the identification of sequence-specific readers for epigenetic DNA modifications on cytosine”.

Assay in all cases: DAPPL (digital affinity profiling via proximity ligation, sequencing); 10 mM Tris-HCl pH 7.5, 50 mM NaCl, 1 mM DTT, 4% glycerol, room temperature, 30 min; GST-TFs on glutathione beads, 16-mer random dsDNA library, 0.1% formaldehyde crosslink after washing; high values mean tight binding
The target in one test is T1, FEV (Homo sapiens, UniProt Q99581 1-238).
T1 sequence: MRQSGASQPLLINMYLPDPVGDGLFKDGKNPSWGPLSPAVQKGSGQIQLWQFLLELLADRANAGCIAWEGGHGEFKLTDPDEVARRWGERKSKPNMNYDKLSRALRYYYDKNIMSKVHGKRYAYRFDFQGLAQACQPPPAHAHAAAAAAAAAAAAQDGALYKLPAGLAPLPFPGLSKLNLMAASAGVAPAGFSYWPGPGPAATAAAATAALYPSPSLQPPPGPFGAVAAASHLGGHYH
As to conditions: protein: recombinant; tags: N-terminal GST; dsDNA, one strand shown. A digest of the protocol: (§1)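 Pools of DNA-barcoded human transcription factors, expressed in yeast as GST fusions on glutathione beads and combined with a tag-only sample, were incubated with 200 nmole of a 16-mer random double-stranded DNA library. Incubation took 30 min at room temperature in Tris/NaCl/DTT/glycerol buffer and was followed by washing, 0.1% formaldehyde crosslinking, proximity ligation (BsaI/T4 ligase, 1 h, 37 °C), PCR amplification and sequencing on an Illumina NextSeq500. Binding signal is the ratio of a hexamer's read frequency for a factor to its frequency for the tag-only sample.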

For another test, the target named is ETV5 (Homo sapiens, UniProt P41161 1-510). As to conditions: protein: recombinant; tags: N-terminal GST; dsDNA, one strand shown. An outline of the steps:
as §1

In the next test the target is HSF1 (Homo sapiens, UniProt Q00613 1-529). As to conditions: protein: recombinant; tags: N-terminal GST; chain copies: 3; dsDNA, one strand shown. An outline of the steps: as §1
HSF1, sequence (Q00613 whole entry): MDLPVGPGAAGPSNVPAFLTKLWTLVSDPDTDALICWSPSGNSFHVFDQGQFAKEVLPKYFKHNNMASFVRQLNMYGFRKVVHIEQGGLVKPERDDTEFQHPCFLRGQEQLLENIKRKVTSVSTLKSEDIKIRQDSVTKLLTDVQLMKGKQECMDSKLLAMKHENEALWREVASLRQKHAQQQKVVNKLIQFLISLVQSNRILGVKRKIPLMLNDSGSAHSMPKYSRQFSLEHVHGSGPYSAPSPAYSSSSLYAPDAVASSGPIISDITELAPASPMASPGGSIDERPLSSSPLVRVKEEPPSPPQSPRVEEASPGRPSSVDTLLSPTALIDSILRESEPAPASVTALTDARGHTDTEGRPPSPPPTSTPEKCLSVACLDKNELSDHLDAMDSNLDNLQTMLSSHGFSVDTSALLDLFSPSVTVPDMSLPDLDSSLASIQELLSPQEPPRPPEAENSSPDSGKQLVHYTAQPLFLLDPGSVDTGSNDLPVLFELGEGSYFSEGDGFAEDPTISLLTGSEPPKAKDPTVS
A further test has as its target T2, SPIC (Homo sapiens, UniProt Q8N5J4 1-248).
T2 sequence: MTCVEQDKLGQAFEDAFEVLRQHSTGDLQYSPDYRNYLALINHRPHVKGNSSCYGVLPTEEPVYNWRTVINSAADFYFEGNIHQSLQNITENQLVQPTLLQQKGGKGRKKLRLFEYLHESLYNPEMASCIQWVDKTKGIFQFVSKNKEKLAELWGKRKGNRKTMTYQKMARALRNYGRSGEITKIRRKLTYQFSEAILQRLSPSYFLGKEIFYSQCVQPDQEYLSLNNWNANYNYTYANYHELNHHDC
The note with it: protein: recombinant; tags: N-terminal GST; dsDNA, one strand shown. A digest of the protocol:
as §1

For the next test, the target named is ELF4 (Homo sapiens, UniProt Q99607 1-663). The note with it: protein: recombinant; tags: N-terminal GST; dsDNA, one strand shown. A digest of the protocol: as §1
ELF4, sequence (Q99607 whole entry): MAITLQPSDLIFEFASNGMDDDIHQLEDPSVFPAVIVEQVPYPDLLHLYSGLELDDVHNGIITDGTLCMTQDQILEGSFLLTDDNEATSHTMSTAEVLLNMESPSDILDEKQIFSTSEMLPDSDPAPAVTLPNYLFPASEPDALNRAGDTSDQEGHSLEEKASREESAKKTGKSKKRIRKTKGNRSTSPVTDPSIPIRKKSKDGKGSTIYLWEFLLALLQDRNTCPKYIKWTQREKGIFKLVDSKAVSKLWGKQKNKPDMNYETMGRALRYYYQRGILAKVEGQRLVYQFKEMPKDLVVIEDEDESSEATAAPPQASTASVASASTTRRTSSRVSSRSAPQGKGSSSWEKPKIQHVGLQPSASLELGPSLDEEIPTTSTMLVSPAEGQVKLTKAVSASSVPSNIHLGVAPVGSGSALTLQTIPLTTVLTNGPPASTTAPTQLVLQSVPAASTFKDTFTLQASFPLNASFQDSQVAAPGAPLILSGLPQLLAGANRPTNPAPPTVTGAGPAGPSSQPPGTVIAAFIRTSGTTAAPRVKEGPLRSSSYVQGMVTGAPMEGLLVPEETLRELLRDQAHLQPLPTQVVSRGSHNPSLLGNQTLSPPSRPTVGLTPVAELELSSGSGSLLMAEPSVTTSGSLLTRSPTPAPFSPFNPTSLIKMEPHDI
The next test deals with T3, ELK4 (Homo sapiens, UniProt P28324-2 1-405).
T3 sequence: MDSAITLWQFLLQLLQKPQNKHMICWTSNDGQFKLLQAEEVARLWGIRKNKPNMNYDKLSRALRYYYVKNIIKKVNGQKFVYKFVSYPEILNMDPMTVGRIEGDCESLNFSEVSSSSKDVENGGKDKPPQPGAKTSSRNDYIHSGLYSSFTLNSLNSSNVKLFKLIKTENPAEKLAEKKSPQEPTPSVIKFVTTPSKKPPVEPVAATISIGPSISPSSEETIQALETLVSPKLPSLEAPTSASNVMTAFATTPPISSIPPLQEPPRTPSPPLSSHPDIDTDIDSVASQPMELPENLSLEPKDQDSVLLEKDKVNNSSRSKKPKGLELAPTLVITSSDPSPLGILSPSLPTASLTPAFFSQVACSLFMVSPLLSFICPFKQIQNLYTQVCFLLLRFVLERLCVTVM
As to conditions: protein: recombinant; tags: N-terminal GST; dsDNA, one strand shown. An outline of the steps:
as §1

The target of the next test is T4, ETV2 (Homo sapiens, UniProt O00321 1-342).
T4 sequence: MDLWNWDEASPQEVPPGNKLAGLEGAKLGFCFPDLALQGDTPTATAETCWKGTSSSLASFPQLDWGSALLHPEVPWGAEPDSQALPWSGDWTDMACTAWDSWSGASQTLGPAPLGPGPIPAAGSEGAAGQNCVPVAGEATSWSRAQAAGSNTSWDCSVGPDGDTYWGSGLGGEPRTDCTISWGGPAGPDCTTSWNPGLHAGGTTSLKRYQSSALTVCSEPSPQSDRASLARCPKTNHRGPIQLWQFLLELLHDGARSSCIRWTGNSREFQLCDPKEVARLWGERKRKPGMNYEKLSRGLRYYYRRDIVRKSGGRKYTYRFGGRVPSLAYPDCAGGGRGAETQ
The note with it: protein: recombinant; tags: N-terminal GST; dsDNA, one strand shown. A digest of the protocol:
as §1

A further test addresses T5, ELF3 (Homo sapiens, UniProt P78545 1-371).
T5 sequence: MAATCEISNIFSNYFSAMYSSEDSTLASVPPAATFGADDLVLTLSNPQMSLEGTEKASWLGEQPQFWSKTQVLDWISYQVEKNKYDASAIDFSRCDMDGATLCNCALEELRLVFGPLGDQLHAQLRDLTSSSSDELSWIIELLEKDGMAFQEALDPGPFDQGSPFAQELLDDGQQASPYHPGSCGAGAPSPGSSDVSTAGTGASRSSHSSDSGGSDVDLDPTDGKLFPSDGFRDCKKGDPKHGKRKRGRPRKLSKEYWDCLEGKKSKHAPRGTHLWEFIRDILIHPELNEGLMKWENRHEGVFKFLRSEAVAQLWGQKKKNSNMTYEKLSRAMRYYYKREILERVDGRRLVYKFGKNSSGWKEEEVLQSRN
As to conditions: protein: recombinant; tags: N-terminal GST; dsDNA, one strand shown. An outline of the steps:
as §1

For another test, the target named is CRX (Homo sapiens, UniProt O43186 1-299). The note with it: protein: recombinant; tags: N-terminal GST; dsDNA, one strand shown. A digest of the protocol:
as §1

The target in another test is ETV1 (Homo sapiens, UniProt P50549 1-477). The note with it: protein: recombinant; tags: N-terminal GST; dsDNA, one strand shown. An outline of the steps:
as §1

Another test addresses T6, ERF (Homo sapiens, UniProt P50548 1-548).
T6 sequence: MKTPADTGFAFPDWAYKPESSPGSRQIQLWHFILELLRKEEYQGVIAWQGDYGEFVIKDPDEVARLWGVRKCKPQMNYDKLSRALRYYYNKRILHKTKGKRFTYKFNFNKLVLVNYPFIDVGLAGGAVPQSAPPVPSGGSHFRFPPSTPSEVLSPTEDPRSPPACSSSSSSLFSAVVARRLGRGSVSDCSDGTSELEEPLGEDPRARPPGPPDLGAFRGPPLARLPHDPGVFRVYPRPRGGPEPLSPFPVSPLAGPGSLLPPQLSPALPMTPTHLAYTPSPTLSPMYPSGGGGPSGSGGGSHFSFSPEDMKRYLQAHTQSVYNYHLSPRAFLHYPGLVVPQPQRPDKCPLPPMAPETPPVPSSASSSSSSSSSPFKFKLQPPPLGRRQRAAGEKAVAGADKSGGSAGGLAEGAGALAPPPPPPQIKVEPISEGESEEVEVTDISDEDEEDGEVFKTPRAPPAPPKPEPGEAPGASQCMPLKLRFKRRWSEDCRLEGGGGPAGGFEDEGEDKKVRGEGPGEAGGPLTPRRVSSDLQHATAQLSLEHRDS
The note with it: protein: recombinant; tags: N-terminal GST; dsDNA, one strand shown. A digest of the protocol: as §1

Another test addresses T7, ETV3L (Homo sapiens, UniProt Q6ZN32 1-361).
T7 sequence: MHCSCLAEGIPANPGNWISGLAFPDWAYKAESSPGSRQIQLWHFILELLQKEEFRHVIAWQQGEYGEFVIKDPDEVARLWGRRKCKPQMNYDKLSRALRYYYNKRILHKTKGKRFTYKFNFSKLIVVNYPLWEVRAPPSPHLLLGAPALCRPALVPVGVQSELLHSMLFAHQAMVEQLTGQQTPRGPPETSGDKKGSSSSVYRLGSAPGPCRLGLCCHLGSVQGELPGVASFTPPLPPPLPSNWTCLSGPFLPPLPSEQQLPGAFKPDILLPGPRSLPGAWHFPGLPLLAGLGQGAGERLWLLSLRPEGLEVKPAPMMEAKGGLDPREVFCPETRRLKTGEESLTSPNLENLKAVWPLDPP
As to conditions: protein: recombinant; tags: N-terminal GST; dsDNA, one strand shown. An outline of the steps: as §1

The target in the next test is T8, ETS2 (Homo sapiens, UniProt P15036 1-469).
T8 sequence: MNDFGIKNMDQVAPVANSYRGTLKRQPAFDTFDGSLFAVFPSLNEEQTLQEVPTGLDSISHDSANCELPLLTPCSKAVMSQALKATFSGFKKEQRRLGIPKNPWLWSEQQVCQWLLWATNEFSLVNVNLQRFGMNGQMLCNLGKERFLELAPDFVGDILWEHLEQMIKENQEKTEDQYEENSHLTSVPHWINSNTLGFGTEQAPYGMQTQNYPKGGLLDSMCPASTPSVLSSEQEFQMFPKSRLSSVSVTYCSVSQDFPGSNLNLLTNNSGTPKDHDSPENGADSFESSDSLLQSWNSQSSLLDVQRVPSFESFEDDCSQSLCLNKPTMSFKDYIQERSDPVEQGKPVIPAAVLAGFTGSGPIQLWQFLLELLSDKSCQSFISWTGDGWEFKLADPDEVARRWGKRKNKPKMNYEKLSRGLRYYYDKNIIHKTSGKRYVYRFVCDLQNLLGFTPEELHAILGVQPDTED
The note with it: protein: recombinant; tags: N-terminal GST; dsDNA, one strand shown. An outline of the steps:
as §1

Another test deals with T9, SPDEF (Homo sapiens, UniProt O95238 1-335).
T9 sequence: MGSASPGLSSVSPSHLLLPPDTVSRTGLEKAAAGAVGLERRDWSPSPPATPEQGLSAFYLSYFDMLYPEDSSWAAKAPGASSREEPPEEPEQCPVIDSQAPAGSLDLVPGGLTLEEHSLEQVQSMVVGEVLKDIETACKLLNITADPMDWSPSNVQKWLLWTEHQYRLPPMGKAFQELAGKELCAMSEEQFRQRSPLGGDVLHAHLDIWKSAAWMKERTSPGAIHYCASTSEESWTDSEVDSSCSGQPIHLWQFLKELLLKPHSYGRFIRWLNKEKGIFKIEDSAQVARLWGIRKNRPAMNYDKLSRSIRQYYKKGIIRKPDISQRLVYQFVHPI
As to conditions: protein: recombinant; tags: N-terminal GST; dsDNA, one strand shown. A digest of the protocol: as §1

Another test has as its target T10, ETV7 (Homo sapiens, UniProt Q9Y603 1-341).
T10 sequence: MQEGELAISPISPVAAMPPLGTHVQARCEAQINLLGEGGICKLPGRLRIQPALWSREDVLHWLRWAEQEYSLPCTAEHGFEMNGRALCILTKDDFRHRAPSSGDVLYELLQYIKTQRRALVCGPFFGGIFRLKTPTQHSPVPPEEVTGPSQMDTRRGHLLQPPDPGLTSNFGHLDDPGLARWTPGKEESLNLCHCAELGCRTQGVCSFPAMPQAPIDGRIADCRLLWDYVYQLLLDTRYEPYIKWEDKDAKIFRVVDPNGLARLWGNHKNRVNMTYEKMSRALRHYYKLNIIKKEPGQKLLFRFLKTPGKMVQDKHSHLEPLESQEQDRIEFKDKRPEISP
As to conditions: protein: recombinant; tags: N-terminal GST; dsDNA, one strand shown. A digest of the protocol: as §1

The target in a further test is T11, ELF5 (Homo sapiens, UniProt Q9UKW6-2 1-255).
T11 sequence: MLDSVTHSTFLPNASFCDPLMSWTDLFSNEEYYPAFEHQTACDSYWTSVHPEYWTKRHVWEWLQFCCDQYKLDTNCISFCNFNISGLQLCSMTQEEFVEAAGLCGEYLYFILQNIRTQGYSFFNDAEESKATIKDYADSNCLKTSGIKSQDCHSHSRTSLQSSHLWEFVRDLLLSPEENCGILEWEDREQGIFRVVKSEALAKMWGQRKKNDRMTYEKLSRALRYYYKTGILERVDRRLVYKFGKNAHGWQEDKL
The note with it: protein: recombinant; tags: N-terminal GST; dsDNA, one strand shown. An outline of the steps: as §1

In a further test the target is T12, ETV3 (Homo sapiens, UniProt P41162-2 1-143).
T12 sequence: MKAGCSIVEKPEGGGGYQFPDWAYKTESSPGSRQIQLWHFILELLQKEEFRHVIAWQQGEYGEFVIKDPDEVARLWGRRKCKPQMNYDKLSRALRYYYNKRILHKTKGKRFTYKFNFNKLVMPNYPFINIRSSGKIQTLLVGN
The note with it: protein: recombinant; tags: N-terminal GST; dsDNA, one strand shown. An outline of the steps: as §1

The target in a further test is ETV6 (Homo sapiens, UniProt P41212 1-452). As to conditions: protein: recombinant; tags: N-terminal GST; dsDNA, one strand shown. A digest of the protocol: as §1
ETV6, sequence (P41212 whole entry): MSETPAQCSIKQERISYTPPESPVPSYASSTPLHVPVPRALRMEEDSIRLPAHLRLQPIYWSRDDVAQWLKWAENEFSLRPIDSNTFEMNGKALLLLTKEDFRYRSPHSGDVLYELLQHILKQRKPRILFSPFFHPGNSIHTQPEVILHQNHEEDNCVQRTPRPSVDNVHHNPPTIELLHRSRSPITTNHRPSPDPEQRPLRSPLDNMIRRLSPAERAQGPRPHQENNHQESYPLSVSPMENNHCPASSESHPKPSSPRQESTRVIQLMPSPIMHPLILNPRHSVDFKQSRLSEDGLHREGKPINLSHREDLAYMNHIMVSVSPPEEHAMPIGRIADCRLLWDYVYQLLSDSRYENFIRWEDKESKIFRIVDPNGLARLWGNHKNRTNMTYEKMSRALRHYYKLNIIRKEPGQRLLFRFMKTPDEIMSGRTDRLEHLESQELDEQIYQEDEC

ETV5, sequence (P41161 whole entry): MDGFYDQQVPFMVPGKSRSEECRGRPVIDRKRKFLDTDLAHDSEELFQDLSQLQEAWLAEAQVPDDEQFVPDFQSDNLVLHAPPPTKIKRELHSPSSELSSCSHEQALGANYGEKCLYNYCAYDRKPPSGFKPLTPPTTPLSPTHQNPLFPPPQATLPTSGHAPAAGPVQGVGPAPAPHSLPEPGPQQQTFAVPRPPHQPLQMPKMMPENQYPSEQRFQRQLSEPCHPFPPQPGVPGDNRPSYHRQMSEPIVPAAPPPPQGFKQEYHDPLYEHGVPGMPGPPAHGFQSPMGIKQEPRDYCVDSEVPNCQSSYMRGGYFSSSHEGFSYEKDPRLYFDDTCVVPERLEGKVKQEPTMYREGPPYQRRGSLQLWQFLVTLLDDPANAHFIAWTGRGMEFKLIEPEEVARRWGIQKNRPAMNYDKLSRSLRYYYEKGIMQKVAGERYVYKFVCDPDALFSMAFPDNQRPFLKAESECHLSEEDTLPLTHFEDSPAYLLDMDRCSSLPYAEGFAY
CRX, sequence (O43186 whole entry): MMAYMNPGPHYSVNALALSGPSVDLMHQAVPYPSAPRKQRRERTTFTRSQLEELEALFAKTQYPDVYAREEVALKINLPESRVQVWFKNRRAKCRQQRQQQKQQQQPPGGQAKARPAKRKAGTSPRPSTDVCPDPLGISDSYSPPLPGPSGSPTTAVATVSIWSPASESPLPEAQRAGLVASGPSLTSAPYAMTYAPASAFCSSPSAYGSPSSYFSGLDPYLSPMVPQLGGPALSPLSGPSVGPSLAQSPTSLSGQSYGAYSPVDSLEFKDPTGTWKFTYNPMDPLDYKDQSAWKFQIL
ETV1, sequence (P50549 whole entry): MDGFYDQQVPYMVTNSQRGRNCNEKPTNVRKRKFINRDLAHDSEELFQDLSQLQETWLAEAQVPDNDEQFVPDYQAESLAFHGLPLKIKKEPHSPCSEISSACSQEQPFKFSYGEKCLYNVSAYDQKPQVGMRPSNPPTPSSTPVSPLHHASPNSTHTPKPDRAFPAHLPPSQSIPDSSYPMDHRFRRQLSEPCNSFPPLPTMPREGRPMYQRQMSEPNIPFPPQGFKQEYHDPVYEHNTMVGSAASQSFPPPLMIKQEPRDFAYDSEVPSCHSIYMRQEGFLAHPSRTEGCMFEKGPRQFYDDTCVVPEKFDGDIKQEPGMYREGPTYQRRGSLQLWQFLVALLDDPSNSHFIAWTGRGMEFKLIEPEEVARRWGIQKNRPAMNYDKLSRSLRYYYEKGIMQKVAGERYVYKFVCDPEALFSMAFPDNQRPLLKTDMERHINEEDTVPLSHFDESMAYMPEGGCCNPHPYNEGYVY

For the sequence CTTTGA, the binding signal with FEV is 1.14 fold enrichment (6-mer frequency, TF over GST control); with ETV5, 1.18 fold enrichment (6-mer frequency, TF over GST control); with HSF1, 1.21 fold enrichment (6-mer frequency, TF over GST control); with SPIC, 1.4 fold enrichment (6-mer frequency, TF over GST control); in the test with ELF4 it was 1.24 fold enrichment (6-mer frequency, TF over GST control); with ELK4, 1.41 fold enrichment (6-mer frequency, TF over GST control). Besides, the binding signal with ETV2 is 1.27 fold enrichment (6-mer frequency, TF over GST control); with ELF3 it was 1.16 fold enrichment (6-mer frequency, TF over GST control); with CRX, 1.23 fold enrichment (6-mer frequency, TF over GST control); in the test with ETV1 it was 1.21 fold enrichment (6-mer frequency, TF over GST control); in the test with ERF, 1.18 fold enrichment (6-mer frequency, TF over GST control); with ETV3L, 1.11 fold enrichment (6-mer frequency, TF over GST control). In addition, the binding signal is 1.15 fold enrichment (6-mer frequency, TF over GST control) with ETS2; 1.1 fold enrichment (6-mer frequency, TF over GST control) with SPDEF; 1.34 fold enrichment (6-mer frequency, TF over GST control) with ETV7; 1.16 fold enrichment (6-mer frequency, TF over GST control) in the test with ELF5; 1.35 fold enrichment (6-mer frequency, TF over GST control) in the test with ETV3; 1.25 fold enrichment (6-mer frequency, TF over GST control) with ETV6.
